This excerpt belongs to a sample that is enriched for hits.
IL-1B inflam inh = blocks inflammasome-driven IL-1 beta release | THP-1 LPS/ATP IL-1B secretion, AlphaLISA, 16 h; active compounds read low | activity change, % at 57.5 µM | actives 4.7% (n = 360,000) | AID 743279; in the data active means activity change below about -50%; inconclusive means mostly about -30% to -49%
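Secreted IL-1B measured by AlphaLISA bead assay after 16 h compound exposure of THP-1 cells; compounds (final up to 57.5 uM) added 1 h before LPS (250 ng/mL) and ATP (1.25 mM) stimulation; lower signal means less secretion.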
HT1080 IDH1KD tx = toxicity to HT-1080 IDH1 knockdown cells (counter line); HT-1080 IDH1 knockdown viability, ATP luminescence, 48 h; Potency, µM (series often up to 46.1 µM), actives largely listed as cytotoxic; AID 686971; actives 2% (n = 360,000)
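Assay cells: HT-1080 with IDH1 knockdown, 750 per well, RPMI/5% FBS. Exposure: 48 h at 37 °C following 2 h pre-incubation. Read: CellTiter-Glo luminescence; fitted concentration-response, curve class assigned.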
DT40 TDP1 no CPT = qHTS for Inhibitors of human tyrosyl-DNA phosphodiesterase 1 (TDP1): qHTS in cells in absence of CPT; DT40 Tdp1-/- hTDP1 cells, no CPT, ATP luminescence, 48 h; Potency, µM (top dose mostly 46.2 µM), actives largely listed as inhibitors; actives 15% (n = 420,000); further: nearly all actives have a fitted effect of over 55% in size
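Growth kinetics read by CellTiter-Glo luminescence after ≥48 hr at 37 °C. Cells: DT40 Tdp1-/- stably carrying human TDP1, 400 per well, compound exposure in the absence of CPT (DMSO vehicle).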
TDP1 cell CPT = DT40-hTDP1 cell growth loss with CPT; chicken DT40 Tdp1-/-;hTDP1 cells + 20 nM CPT, ATP luminescence, 48 h; Potency, µM (doses to about 46.2 µM), actives largely listed as inhibitors; actives 12% (n = 420,000); further: nearly all actives have a fitted effect of over 55% in size
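Cell growth measured by CellTiter-Glo luminescence after a minimum 48 h, 37 C compound exposure with 20 nM CPT in Tdp1-knockout DT40 cells stably expressing hTDP1, seeded 400/well; qHTS titration format.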
HT1080NT lethal = kills 2HG-producing HT-1080-NT fibrosarcoma cells; AID 686970; HT-1080-NT fibrosarcoma viability, CellTiter-Glo ATP luminescence, 48 h; Potency, µM (top dose mostly 46.1 µM), most hits filed as cytotoxic; actives 1.6% (n = 360,000);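 further: NT is the 2HG producing partner of a matched IDH1 knockdown line; nearly all actives have a fitted effect of over 55% in size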
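Read-out is CellTiter-Glo luminescence after 10 minutes at room temperature, following 48 hours' compound treatment of HT-1080-NT cells (750 cells/well, RPMI, 5% FBS, 37 degrees C).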
12-LOX inh = inhibitors of human 12S-lipoxygenase ALOX12. P18054. purified 12hLO, xylenol orange hydroperoxide absorbance. Potency, µM (series often up to 108 µM), usual class: inhibitors. actives 1.1% (n = 580,000). AID 1671190
Target sequence (P18054 whole entry, looked up): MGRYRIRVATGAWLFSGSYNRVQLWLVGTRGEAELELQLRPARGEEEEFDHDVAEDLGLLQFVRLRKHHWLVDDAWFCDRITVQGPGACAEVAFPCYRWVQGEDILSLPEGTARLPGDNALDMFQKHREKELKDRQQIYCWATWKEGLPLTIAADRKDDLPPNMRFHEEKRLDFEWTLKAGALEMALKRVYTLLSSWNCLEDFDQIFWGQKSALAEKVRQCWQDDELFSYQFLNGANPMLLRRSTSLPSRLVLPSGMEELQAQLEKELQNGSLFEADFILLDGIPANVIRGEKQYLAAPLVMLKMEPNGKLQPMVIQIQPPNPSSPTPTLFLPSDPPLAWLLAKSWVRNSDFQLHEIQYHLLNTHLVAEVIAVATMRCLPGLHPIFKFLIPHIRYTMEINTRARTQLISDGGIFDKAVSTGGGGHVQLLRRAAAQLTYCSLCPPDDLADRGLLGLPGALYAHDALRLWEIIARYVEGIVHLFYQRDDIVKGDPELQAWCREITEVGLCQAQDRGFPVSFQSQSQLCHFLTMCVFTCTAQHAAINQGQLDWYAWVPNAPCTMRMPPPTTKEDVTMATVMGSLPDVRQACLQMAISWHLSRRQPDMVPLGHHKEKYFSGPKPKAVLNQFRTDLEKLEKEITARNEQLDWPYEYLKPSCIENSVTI
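Purified human 12hLO at 150 nM in 25 mM Hepes, 0.01% Triton X-100, pH 7.0, preincubated 15 min at room temperature with compound. Reaction started with 40 uM arachidonic acid, 30 min at room temperature. Hydroperoxide measured by Fe-xylenol orange, 573/405 nm absorbance ratio.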
Numbers stand for hits; – = inactive; ? = inconclusive; · = not tested or not shown; [ ] = dose if it differs, or a comment. Unless noted, the call rests on the fitted dose curve; in most records, active means well fitted curve in the direction sought with a large enough effect; inconclusive means small, poorly fitted or top-dose-only effect, or another doubt; inactive means no such curve, though single readings can be large; an effect the other way counts as inactive or inconclusive.

SMILES	IL-1B inflam inh	HT1080 IDH1KD tx	DT40 TDP1 no CPT	TDP1 cell CPT	HT1080NT lethal	12-LOX inh
COc1ccc(-c2[nH]ncc2CN2CCN(C(=O)c3cccs3)CC2)c(F)c1	–	–	–	–	–	?
Cc1cccc(C)c1OCc1nc2c3cnn(-c4cccc(F)c4)c3ncn2n1	·	·	16.4µM	18.4µM	·	–
CCN1C(=O)COC[C@@H]1[C@H](O)c1ccc(NC(=O)c2cc(C)nn2C)cc1	·	·	·	·	·	–
O=C(NCCc1ccccc1)c1ccc(CSc2nc3ccncc3n2Cc2cccc(F)c2)cc1	·	·	12µM	13µM	·	–
Oc1cccc(-c2c3nc(c(-c4cccc(O)c4)c4ccc([nH]4)c(-c4cccc(O)c4)c4nc(c(-c5cccc(O)c5)c5ccc2[nH]5)CC4)C=C3)c1	·	·	19µM	27µM	·	3.6µM
CCOCCSc1nnc(-c2nn(Cc3ccccc3)c(=O)c3ccccc23)o1	·	·	·	·	·	28µM
O=C(NCc1ccccc1)c1cnc2n1CCN(Cc1ccccn1)CC2	·	·	·	·	·	–
Cc1cccc(N2CCN(C(=O)c3noc4c3COc3ccc(C)cc3-4)CC2C)c1 (stereo not given)	–	–	23.1µM	?	–	–
CC(=O)CCc1oc2ccc(NC(C)=O)cc2c1-c1ccc(C)o1	–	–	–	–	–	·
C#CCn1c(=NC(=O)CSC(C)=O)sc2cc(F)ccc21	–	–	21µM	10µM	–	·
Cc1cc(SCC(=O)N2c3ccccc3NC(=O)CC2C)nc2ccccc12 (stereo not given)	–	–	16µM	?	–	–
O=C(CSc1nc(C2CC2)n(-c2ccccc2)n1)N1CCN(c2ccccc2)CC1	·	·	·	·	·	–
CC(=O)Nc1cccc(-c2ccnc3c2CC(C(=O)Nc2ccc(C(C)C)cc2)O3)c1 (stereo not given)	-51	?	12µM	21µM	?	–
COc1ccccc1C1CC(=O)Nc2c1sc(C(=O)O)c2-c1ccc(F)cc1 (stereo not given)	·	·	·	·	·	–
CCc1ccccc1NC(=S)N1CCN(c2ccccn2)CC1	–	–	–	–	–	?
Cc1cc(NC(=O)CSc2nc3sc(C)c(C)c3c(=O)n2C2CCCC2)no1	–	–	–	9.2µM	–	–
Cc1cc2ncc(C(=O)NCc3ccccc3)cn2n1	·	·	·	·	·	–
FC(F)(F)c1ccc(CN2CCC3(CC2)CC(c2cccnc2)=NO3)cc1	·	·	·	·	·	–
COc1ccc(CN2CCCC(CO)(CC3CC3)C2)c(F)c1 (stereo not given)	·	·	·	·	·	–
CCc1ccc(CN2CCC(C(=O)Nc3cccc(-c4nnc(C)s4)c3)CC2)o1	–	–	–	?	–	·
COc1ccc(-n2c(C)c(C)c3c2ncn2nc(-c4ccco4)nc32)cc1	·	·	·	·	·	–
CCc1ccc(Oc2c(C(F)(F)F)oc3c(CN4CCN(C)CC4)c(O)ccc3c2=O)cc1	·	·	26µM	?	·	–
CC(C)Oc1ccccc1C(C)NC(=O)Cc1c[nH]c2ccccc12 (stereo not given)	·	·	·	·	·	–
COCCn1c(C)cc(C(=O)COC(=O)c2cccnc2SC)c1C	–	–	16µM	?	–	?
S=C(NCCc1ccc(Cl)cc1)Nc1ccc(Cl)cc1Cl	-78.7	?	?	?	?	31.6µM
SMILES	IL-1B inflam inh	HT1080 IDH1KD tx	DT40 TDP1 no CPT	TDP1 cell CPT	HT1080NT lethal	12-LOX inh
Cn1c(SC2=CS(=O)(=O)c3ccccc32)nc2ccccc21	-119	?	2.9µM	2.3µM	18µM	–
COC(=O)c1ccc(CNC(=O)C2CCC(=O)N(CCCc3ccccc3)C2)cc1 (stereo not given)	–	–	?	13µM	–	–
N/C(=N\OC(=O)c1ccccc1)C(C(=O)NOC(=O)c1ccccc1)C1CCCCC1 (stereo not given)	?	?	18.4µM	25.9µM	?	–
Fc1ccccc1-n1c(SCc2cccc(C(F)(F)F)c2)nnc1-c1cccnc1	·	·	·	·	·	–
COc1ccc(C(=O)C2CCN(C(=S)Nc3ccc(F)cc3)CC2)cc1	-63	–	–	–	–	–
Cn1ncc2c(NCc3cccc(Cl)c3)ncnc21	·	·	?	14.6µM	·	–
O=C(O)c1ccc(/C=C2\SC(=S)N(NC(=O)c3ccccc3[N+](=O)[O-])C2=O)cc1	–	–	–	–	–	–
CCC(=O)c1cn(/C(=C\C(=O)OC(C)(C)C)CCC(OC)OC)cc1CC	–	–	?	?	–	–
CCCc1cc(=O)[nH]c(SCc2nc3ccc([N+](=O)[O-])cc3[nH]2)n1	–	14.6µM	?	?	9.2µM	–
CC(=O)c1ccn(S(=O)(=O)c2ccc(Cl)cc2)c1	–	–	–	–	–	–
COc1ccc(NC(=O)c2nnn(Cc3nc(-c4cc(OC)c(OC)c(OC)c4)oc3C)c2C)cc1Cl	·	·	–	–	·	–
O=C(COc1ccc2c(c1)OCO2)Nc1nccs1	–	?	–	–	?	–
O=C(NCc1cccnc1)c1ccc2c(c1)N(Cc1ccccc1)CCS2	–	–	?	?	–	?
O=C(Cn1nnc(-c2cc(C(F)(F)F)cc(C(F)(F)F)c2)n1)NNC(=S)Nc1ccc(Cl)cc1	–	–	?	–	–	18µM
COc1ccccc1N1CCN(S(=O)(=O)c2c(C)nc3sc(C)c(C)n3c2=O)CC1	·	·	21µM	21µM	·	–
CCCCS(=O)(=O)N1CC(n2cc(COc3ccccc3)nn2)C1	·	·	·	·	·	–
Cc1cccc(-c2sc(Nc3ccccc3)n[n+]2-c2ccc(F)cc2)c1	–	–	9.2µM	7.3µM	–	?

Assay outcomes: PubChem, National Center for Advancing Translational Sciences (NCATS)
